# Compound activity (PubChem BioAssay)
# Shown are actives, neighbours in structure and some others; about 17% of the full set was active somewhere.
# HT1080-NT tox: kills 2HG-producing HT-1080-NT fibrosarcoma cells. HT-1080-NT fibrosarcoma viability, CellTiter-Glo ATP luminescence, 48 h. Potency, µM (series often up to 46.1 µM), actives largely listed as cytotoxic. 1.6% of 360,000 active. AID 686970;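 also: NT is the 2HG producing partner of a matched IDH1 knockdown line; nearly all actives have a fitted effect of over 55% in size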
#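 A 48-hour cytotoxicity screen used HT-1080-NT cells plated 2 hours before compound delivery. ATP-based CellTiter-Glo luminescence measured viability, normalized to DMSO and no-cell controls.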
# TDP1 cell noCPT: qHTS for Inhibitors of human tyrosyl-DNA phosphodiesterase 1 (TDP1): qHTS in cells in absence of CPT | 15% of 420,000 active | AID 686978, 2013 | Potency, µM (highest dose often 46.2 µM), most hits filed as inhibitors | DT40 Tdp1-/- hTDP1 cells, no CPT, ATP luminescence, 48 h; also: nearly all actives have a fitted effect of over 55% in size
#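 A cellular qHTS used chicken DT40 cells lacking endogenous Tdp1 but carrying stably transfected human TDP1. Compounds were applied without camptothecin, and cell growth kinetics were judged by ATP-dependent luminescence after ≥48 hr.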
# HepG2 viability: counter-screen for TGF-b inhibitors: cytotoxicity in HepG2 cells; HepG2 CAGA-GFP viability, ATP luminescence, 18 h; Potency, µM (top dose mostly 46.1 µM), most hits filed as cytotoxic; 0.76% of 410,000 active
#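 HepG2 CAGA-GFP cells (1000/well, DMEM with 1% FBS) received compound, then TGF-beta at 500 pg/mL final, and were incubated 18 hours at 37 degrees C. Viability was read by CellTiter-Glo luminescence. Media-only wells were set as complete cell-killing and DMSO as no toxicity.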
# HT1080 IDH1KD tx: toxicity to HT-1080 IDH1 knockdown cells (counter line) | HT-1080 IDH1 knockdown viability, ATP luminescence, 48 h | Potency, µM (highest dose often 46.1 µM), actives largely listed as cytotoxic | 2% of 360,000 active | AID 686971
#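 Using the IDH1-knockdown HT-1080 line run in the same batch and compound series as the NT line, viability after 48 h at 37 °C was determined by CellTiter-Glo luminescence and expressed as % activity.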
# TDP1 cell CPT: DT40-hTDP1 cell growth loss with CPT; chicken DT40 Tdp1-/-;hTDP1 cells + 20 nM CPT, ATP luminescence, 48 h; Potency, µM (top dose mostly 46.2 µM), actives largely listed as inhibitors; 12% of 420,000 active; AID 686979; also: nearly all actives have a fitted effect of over 55% in size
#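 Chicken DT40 Tdp1-/- cells stably complemented with human TDP1 were seeded at 400 cells/well in medium containing 20 nM camptothecin, exposed to pin-transferred compounds, and grown at 37 °C for at least 48 hr. Viability was read as ATP luminescence.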
# TGFb SMAD3 inh: TGF-b pathway inhibition; HepG2 CAGA-GFP TGF-b/SMAD3 reporter, GFP fluorescence, 18 h; TGF-beta stimulated, 500 pg/mL final; 1.2% of 410,000 active; Potency, µM (highest dose often 46.1 µM), usual class: inhibitors; AID 588855; also: nearly all actives have a fitted effect of over 65% in size
#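 Smad-responsive CAGA-GFP expression was quantified in HEPG2 cells exposed to compounds and 500 pg/mL final TGF-beta for 18 h at 37 degrees C; unstimulated wells defined full inhibition.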
# A number is an active result; - = inactive; ? = inconclusive; . = not tested or not shown; [ ] = another dose, or the depositor's remark. Calls follow the shape of the dose curve; as a rule, active = well fitted curve in the direction sought with a large enough effect; inconclusive = small, poorly fitted or top-dose-only effect, or another doubt; inactive = no such curve, though single readings can be large; an effect the other way counts as inactive or inconclusive.
SMILES,HT1080-NT tox,TDP1 cell noCPT,HepG2 viability,HT1080 IDH1KD tx,TDP1 cell CPT,TGFb SMAD3 inh
CCc1ccccc1NC(=O)C(=O)NCC(c1cccnc1)N1CCN(c2ccccc2F)CC1 (stereo unspecified),.,15µM,-,.,?,-
COc1ccc2c(c1)c(=O)c(S(=O)(=O)c1ccc(C)cc1)cn2Cc1ccccc1C,.,18µM,-,.,?,?
CC1(C)Oc2ccc(C(=O)NNC(=O)Nc3ccccc3)cc2NC1=O,-,-,-,-,-,-
Cc1ccc(OCCOc2ccc(Cl)cc2Cl)c([N+](=O)[O-])n1,-,16µM,-,-,?,-
CN(C)c1ccc(-c2ccc(CCO)cc2)cc1,.,-,-,.,-,-
COc1ccc(S(=O)(=O)N(CC(=O)Nc2ccccc2Br)Cc2ccccc2)cc1,.,?,-,.,?,-
CC(C)(N=NC(C)(C)C(=N)N)C(=N)N,.,-,.,.,?,.
COc1ccc(OC)c(CN2CCCC(c3nc(C)ncc3-c3ccc(F)cc3)C2)c1 (stereo unspecified),.,?,.,.,20.6µM,.
COc1cc(NC(=O)C2CCN(c3cnc4ccccc4n3)CC2)cc(OC)c1OC,.,-,-,.,-,-
NS(=O)(=O)c1ccc(CCNc2ccnc3cc(Cl)ccc23)cc1,-,15µM,-,-,?,-
CC1(C(=O)NS(=O)(=O)c2cccc(Cl)c2)CCN1C(=O)C1CCCCC1 (stereo unspecified),-,-,-,-,-,-
Cc1ccc(C)c(OCC(=O)N2CCN(c3ncccn3)CC2)c1,-,?,-,-,-,-
O=c1nc(/C=C/c2cc([N+](=O)[O-])ccc2Cl)cc(C(F)(F)F)[nH]1,-,23µM,-,-,?,-
COc1ccc(C(=O)C2CCCN(Cc3cccn3-c3ccc(Cl)cn3)C2)c(OC)c1 (stereo unspecified),16.4µM,20.6µM,-,18.4µM,13µM,?
CSc1nc(N)nc(SCC(=O)C(C)(C)C)c1C#N,-,23µM,-,-,?,-
CCOC(=O)C1(C)CCN1C(=O)c1c(F)cccc1F (stereo unspecified),-,-,-,-,-,-
O=c1cc(-c2ccc(O)cc2)oc2cc(O[C@@H]3O[C@H](CO)[C@H](O)[C@H](O)[C@H]3O)cc(O)c12,.,.,-,.,.,-
COc1cccc(Cn2c(C(C)n3c(-c4cnccn4)nc4ccccc43)nc3ccccc32)c1 (stereo unspecified),?,21µM,.,15µM,?,.
Cn1c(-c2cccc([N+](=O)[O-])c2)cnc1NCc1cccc(F)c1,-,21µM,-,-,?,-
CCCCC1C(=O)N(c2ccccc2)N(c2ccc(O)cc2)C1=O (stereo unspecified),?,0.58µM,8.9µM,-,1µM,5.6µM
COC(=O)COc1cccc2c(=O)n(CC(=O)NCc3ccc(F)cc3)ccc12,?,1.2µM,-,3.7µM,1µM,-
COc1cc(CN2CCC(C(=O)NC(c3ccccc3)c3ccsc3)CC2)cc(OC)c1 (stereo unspecified),?,20.6µM,-,?,16.4µM,-
Cc1c(Cl)cccc1NC(=O)CC(c1ccc(F)cc1)N1Cc2ccccc2C1=O (stereo unspecified),.,20.6µM,-,.,23.1µM,17.8µM
O=C(NCC(c1ccco1)N1CCCCC1)c1ccc(OCc2ccccc2)cc1 (stereo unspecified),-,-,-,-,-,-
COCc1cc(=O)n2[nH]c(C)c(-c3ccc(Cl)cc3)c2n1,-,16.4µM,14.1µM,?,13µM,-
CCc1ccc(CN(C)CC(=O)Nc2sccc2C#N)cc1,-,?,-,-,?,-
O=C(NCc1ccc2c(c1)OCO2)C1CC(=O)N(c2ccc(Cl)cc2)C1 (stereo unspecified),-,-,-,-,-,-
